Most compounds without a hit are left out; they make up all but 8.9% or so of the library.
ALOX12 inhib: 12-hLO (ALOX12) enzyme inhibition; purified 12-hLO, xylenol orange hydroperoxide absorbance; Potency, µM (series often up to 57.1 µM), for inactives: top-dose activity change, negative = inhibition, usual class: inhibitors; actives 0.12% (n = 150,000); further: potency means the concentration at half of the fitted maximal effect; nearly all actives have a fitted effect of over 55% in size
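150 nM 12hLO, 25 mM Hepes pH 7.0 + 0.01% Triton X-100; cpd preinc 15 min RT; 40 uM arachidonic acid, 30 min RT; Fe-XO 30 min; A573/A405 ratio as read-out.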
ALDH1A1 inh: blocks purified human ALDH1A1 activity | Potency, µM (titrated, usually from 75.3 µM), for the others: at the highest dose activity, negative = inhibition, actives largely listed as inhibitors | Purified ALDH1A1, NADH fluorescence, propionaldehyde substrate | P00352 | actives 7.3% (n = 220,000); active means well fitted inhibition curve with a large enough effect, not every such curve was filed as active; inconclusive means small, poorly fitted or top-dose-only effect, or another doubt; inactive means no such curve, though single readings can be large or run the other way;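 further: potency means the concentration at half of the fitted maximal effect; plate controls were no enzyme wells and a reference inhibitor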
IMPase cell inh: membrane-permeable compound that blocks inositol monophosphatase. P97697. CHO-M1 cells, IP1 accumulation, HTRF TR-FRET ratio. inhibition (IP1 accumulation), % at 46.1 µM. 120,000 tested, under 10 active; active means well fitted curve in the direction sought with a large enough effect in the signal ratio, not every such curve was filed as active; inconclusive means small, poorly fitted or top-dose-only effect, or a change in a side signal; inactive means no such curve, though single readings can be large or run the other way; the % refers to the signal ratio;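 further: cells stimulated with carbachol in lithium chloride buffer; plate controls were DMSO basal wells for no effect and reference inhibitor wells for full effect; higher means more IMPase inhibition seen as more IP1 and lower FRET ratio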
Target sequence (P97697 whole entry, looked up): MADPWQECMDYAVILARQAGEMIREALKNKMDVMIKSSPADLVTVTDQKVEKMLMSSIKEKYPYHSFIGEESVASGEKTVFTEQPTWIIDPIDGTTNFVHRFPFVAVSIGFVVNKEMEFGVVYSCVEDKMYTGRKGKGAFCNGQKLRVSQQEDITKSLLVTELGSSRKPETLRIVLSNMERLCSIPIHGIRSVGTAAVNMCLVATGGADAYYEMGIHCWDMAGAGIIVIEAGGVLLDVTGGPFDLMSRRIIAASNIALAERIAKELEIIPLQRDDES
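Elevated IP1 in lysates lowers TR-FRET signal (665/620 ratio and 620 channel reported). Cells were CHO-M1, given carbachol (50 uM as added) plus 50mM LiCl, pH 7.4, 30 min, 37C; compounds titrated up to 46 uM; AC50 by Hill equation.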
NPSR antag: neuropeptide S receptor (human) antagonism, cAMP; Q6W5P4; CHO-NPSR cells, cAMP TR-FRET, antagonist mode; Potency, µM (doses to about 38.3 µM), inactives show at the highest dose activity change, negative = inhibition, usual class: inhibitors; actives 1% (n = 220,000); further: potency means the concentration at half of the fitted maximal effect; nearly all actives have a fitted effect of over 50% in size
Target sequence (Q6W5P4 whole entry, looked up): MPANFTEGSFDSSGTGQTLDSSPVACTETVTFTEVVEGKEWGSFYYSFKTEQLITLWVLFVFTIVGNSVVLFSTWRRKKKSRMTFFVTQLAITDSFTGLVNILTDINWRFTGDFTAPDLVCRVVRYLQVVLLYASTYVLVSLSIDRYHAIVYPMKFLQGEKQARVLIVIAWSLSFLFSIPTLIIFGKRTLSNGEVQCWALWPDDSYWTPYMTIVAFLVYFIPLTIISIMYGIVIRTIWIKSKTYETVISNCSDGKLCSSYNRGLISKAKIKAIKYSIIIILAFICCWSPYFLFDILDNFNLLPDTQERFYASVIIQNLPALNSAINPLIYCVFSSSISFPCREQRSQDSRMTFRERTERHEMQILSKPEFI
IMPase Li cell: cell-permeable IMPase inhibitors with lithium potentiation; AID 1457; CHO-M1 cells, IP1 TR-FRET (IP-One), carbachol + lithium; Potency, µM (series often up to 59.4 µM), without a hit: top-dose activity, negative = IMPase inhibition, hits mostly inhibitors; actives 0.35% (n = 210,000);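 further: IP1 builds up when IMPase is blocked and the TR-FRET signal falls; potency means the concentration at half of the fitted maximal effect; plate controls were basal vehicle for no effect and high inhibitor control for full effect; nearly all actives have a fitted effect of over 50% in size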
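Test compounds were applied to CHO-M1 cells previously cultured for 16–30 h at 2000 per well. A small lithium amount accompanied them; after 30 min at 37C, IP1 was quantified by TR-FRET.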
HPGD inh: blocks human HPGD enzyme activity; P15428; purified HPGD, NADH fluorescence kinetic, PGE2 substrate; Potency, µM, for inactives: at the top dose activity change, negative = inhibition, actives largely listed as inhibitors; actives 4.3% (n = 150,000); active means well fitted inhibition curve with a large enough effect, not every such curve was filed as active; inconclusive means small, poorly fitted or top-dose-only effect, or another doubt; inactive means no such curve, though single readings can be large or run the other way; further: potency means the concentration at half of the fitted maximal effect
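NADH formation kinetics: reaction with 30 uM PGE2 and 1 mM NAD+ (final), 20 nM enzyme, Tris-HCl pH 8 with Tween 20, after 15 min compound preincubation at room temperature. Fluorescence change, last versus first of five reads.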
* hit, by the source's call; ? = inconclusive; / = no result given; [ ] = another dose, or the depositor's remark. Unless noted, the call rests on the fitted dose curve; in most records, active means well fitted curve in the direction sought with a large enough effect; inconclusive means small, poorly fitted or top-dose-only effect, or another doubt; inactive means no such curve, though single readings can be large; an effect the other way counts as inactive or inconclusive. Unless noted, on the % scale 0 is the no-effect control and ±100 the full control effect.

SMILES	ALOX12 inhib	ALDH1A1 inh	IMPase cell inh	NPSR antag	IMPase Li cell	HPGD inh
CC(Cc1ccccc1)C(=O)NCc1ccccn1 (centres undefined)	1%	1%	/	6%	1%	-9%
O=C(Sc1cccc2cccnc12)c1ccc(F)cc1	/	?	/	?	4%	/
COc1ccccc1-c1nnc(SC/C(O)=C(\C#N)c2nc3ccccc3[nH]2)n1C1CCCCC1	6%	?	/	-34%	8%	35µM*
O=C1C(Cl)=C(NCC2CCCO2)C(=O)N1C1CCCCC1 (centres undefined)	1%	4µM*	3	-14%[46.1 µM]	7%[38.3 µM]	-25%
Cc1ccc(CO/N=C\Cc2snc(Sc3ncc(C(F)(F)F)cc3Cl)c2C#N)cc1	-1%	?	1	10µM*	-10%[38.3 µM]	-24%
COc1cc(OC)cc(C(=O)N[C@H](C(=O)OCC(=O)c2ccc3c(c2)NC(=O)CO3)C(C)C)c1	-5%	22µM*	0	-8%[46.1 µM]	15%[38.3 µM]	-20%
CCCCN1CSC(=S)N(Cc2ccccc2)C1	3%[11.4 µM]	3.5µM*	/	/	1%	-21%
CCOC(=O)C(=CNc1ccc(NC2=NCC(C)(C)S2)cc1)C(=O)OCC	/	/	/	-39%	/	/
COc1ccccc1N1CCN(CCCCN2C(=O)c3ccccc3C2=O)CC1	?	13µM*	0	-11%[46.1 µM]	19%	-25%
CCN(CC(=O)Nc1ccc(C(C)=O)cc1)CC(=O)Nc1ccccc1C(F)(F)F	/	10µM*	/	-11%	-4%	/
O=C(CCNc1cccc(Cl)c1)c1cccs1	3%	1.3µM*	10	-4%[46.1 µM]	-2%[38.3 µM]	-12%
Cn1c(=O)c2c(-c3ccccc3)n(Cc3cccnc3)cc2n(C)c1=O	-9%	?	3	-6%[46.1 µM]	-8%[38.3 µM]	-23%
Clc1ccccc1CN1CCN(/N=C/C=C\c2ccco2)CC1	/	3.2µM*	/	-27%	13%	/
CCN(CC)S(=O)(=O)c1ccc(NC2c3ccccc3C(=O)N2c2ccc(C)cn2)cc1 (centres undefined)	4%	18µM*	4	-14%[46.1 µM]	7%[38.3 µM]	-12%
N#C/C(=C/c1ccc([N+](=O)[O-])cc1)C(=O)Nc1ccccc1O	-20%	7.9µM*	/	-11%	10%	-3%
CCOc1ccccc1-n1c(SCC(N)=O)nnc1-c1ccco1	0%	25µM*	-8	-2%[46.1 µM]	20%[38.3 µM]	-14%
Cc1ccc(Cl)cc1NC1=C/C(=N\S(=O)(=O)c2cccs2)c2ccccc2C1=O	-18%	?	-2	?	37%[38.3 µM]	-16%
CC(OC(=O)c1cc2sccc2n1C)C(=O)NCc1cccs1 (centres undefined)	-6%	8%	3	?	-1%[38.3 µM]	?
Cc1[nH]c(=O)[nH]c(=O)c1CSc1nnc(CCCCCNC(=O)OC(C)(C)C)o1	-1%	4%	-2	-7%[46.1 µM]	-1%[38.3 µM]	25µM*
Cc1ccc(OCc2ccc(C(=O)N3CCOCC3)cc2)cc1C	-6%	0%	12	-9%[46.1 µM]	31%[38.3 µM]	25µM*
CC(=O)SC1CC(=O)N(c2ccc(C(C)(C)C)cc2)C1=O (centres undefined)	/	/	/	-16%	/	/
Cc1ccc(CSCC(=O)NCc2ccco2)cc1	/	?	/	17%	6%	/
CC1CC(C)CN(Cc2nc3c(c(=O)n(C)c(=O)n3C)n2CCN2CCOCC2)C1 (centres undefined)	4%	7.9µM*	2	3%[46.1 µM]	2%[38.3 µM]	-1%
Cc1cc(C)cc(NC(=O)Oc2ccccc2N2CCCCC2)c1	/	/	/	0%	/	/
Cc1cc(C)n2nc(C(=O)Nc3ccc4c(c3)OCO4)nc2n1	-3%	?	9	7%[46.1 µM]	34%[38.3 µM]	20µM*
SMILES	ALOX12 inhib	ALDH1A1 inh	IMPase cell inh	NPSR antag	IMPase Li cell	HPGD inh
COc1ccc(-c2nc(-c3ccccn3)nc(N3CCN(C)CC3)c2C#N)cc1	/	14µM*	/	-27%	4%	/
Cc1ccc(S(=O)(=O)N2CCN(S(=O)(=O)N3CCOCC3)CC2)cc1C	2%	9%	-2	-9%[46.1 µM]	31%[38.3 µM]	-11%
N#CC(C#N)=Cc1ccc(OCC(=O)N2CCOCC2)cc1	/	8.9µM*	/	-25%	4%	/
COc1ccc(NS(=O)(=O)c2ccc3nc(COc4ccc5ccccc5c4)[nH]c3c2)cc1	-4%	-5%	9	?	/	/
CNc1oc(-c2ccc(C)cc2)nc1P(=O)(c1ccccc1)c1ccccc1	-9%	?	3	13µM*	37%[38.3 µM]	-25%
Cc1ccc(N2C(=O)CCC2(C#N)c2ccccc2)cc1 (centres undefined)	/	/	/	5%	/	/
CC1CCCCC1NC(=O)Cn1cnc2ccccc2c1=O (centres undefined)	0%	-1%	2	2%[46.1 µM]	-5%[38.3 µM]	-2%
COc1ccc(/C=N/NC(=O)c2ccc(C)cc2)cc1CN1CCN(c2ccc(F)cc2)CC1	-7%	2%	10	-17%[46.1 µM]	11%[38.3 µM]	-27%
Oc1ccccc1-c1nc(/C=C/c2ccc(F)cc2)nn1-c1ccccc1	/	/	5	/	/	/
Cc1ccccc1N1C(=O)CC(Sc2nnc(-c3ccccc3)o2)C1=O (centres undefined)	-8%	7.9µM*	?	?	10µM*	-29%
CC(C)c1ccc(C(=O)N2CCN(c3cnn(C)c(=O)c3Cl)CC2)cc1	/	?	/	37%	12%	/
Cc1ccc(C)c(Cn2c(=O)n(-c3ccc(CC(=O)NCc4ccco4)cc3)c(=O)c3sccc32)c1	2%	11%	-6	-5%[46.1 µM]	23%[38.3 µM]	-8%
Cc1ccc(-n2[nH]c(C)c(C=Nc3ccc(S(=O)(=O)Nc4nc(C)cc(C)n4)cc3)c2=O)c(C)c1	0%	-18%	-1	-13%	1%	22µM*
O=C(NCc1ccco1)c1ccc(S(=O)(=O)N2CCOCC2)cc1	-1%	16µM*	5	-4%[46.1 µM]	-4%[38.3 µM]	16µM*
CCN(CC)C(=O)Cn1cnc([N+](=O)[O-])n1	-5%	10%	-2	-5%[46.1 µM]	15%[38.3 µM]	-3%
O=C(O)c1ccc(COc2ccc(CO)cc2Cl)cc1	-2%	15%	8	-13%[46.1 µM]	35%[38.3 µM]	16µM*
C/C(CC(=O)NC(C)(C)C)=N\NC(=O)COc1ccc(C)cc1Br	/	14µM*	/	12%	-8%	/
COc1cc(C(c2c(C)[nH][nH]c2=O)c2c(C)[nH][nH]c2=O)ccc1OC(C)C	-4%	14µM*	0	14%	-3%	?
O=C(COC(=O)c1ccc([N+](=O)[O-])o1)NC1CCS(=O)(=O)C1 (centres undefined)	0%	?	1	15%	-4%	-12%
Oc1cc2c(c(Cl)c1O)CCNCC2c1ccccc1 (centres undefined)	/	5%	/	-18%[46.1 µM]	28%	-13%
CC(=O)Nc1sc(N/N=C\c2ccco2)nc1-c1cccs1	-15%	18µM*	17	-11%	21%	32µM*
